Experimental data: the supplement of paper PMC8728848
About 410 targets per protein were measured; listed, in parts, are those with the strongest signals and a random draw of the rest.

Experiments:
Experiment in all cases: glycan array binding signal (z-score within array); higher = stronger binding
Conditions in all cases: glycan notation: IUPAC condensed, linker removed
Fuc(a1-2)Gal = target: Fuc(a1-2)Gal
In short: (§1)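 Glycan array binding is given as a within-array Z-score, which can be read as non-binding when negative. The arrays, 3228 of them, came from the Consortium for Functional Glycomics database and were retained only where the protein sequence was available. Z-scores were averaged across arrays of the same protein sequence at different concentrations or buffers and across linkers.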

[1] = target: Fuc(a1-2)Gal(b1-4)GlcNAc(b1-3)Gal(b1-4)GlcNAc
In short: as §1

[2] = target: Fuc(a1-2)Gal(b1-4)GlcNAc6S
In short: as §1

Fuc(a1-2)GlcNAc = target: Fuc(a1-2)GlcNAc
In short: as §1

[3] = target: Fuc(a1-2)[Gal(a1-3)]Gal(b1-4)[Fuc(a1-3)]GlcNAc
In short: as §1

[4] = target: Fuc(a1-2)[GalNAc(a1-3)]Gal(b1-4)[Fuc(a1-3)]GlcNAc
In short: as §1

[5] = target: Fuc(a1-3)[Gal3S(b1-4)]GlcNAc6S
In short: as §1

Gal(a1-4)Gal(b1-4)Gal = target: Gal(a1-4)Gal(b1-4)Gal
In short: as §1

Gal(b1-3)Gal = target: Gal(b1-3)Gal
In short: as §1

[6] = target: Gal(b1-3)GalNAc(b1-3)Gal(b1-4)GlcNAc
In short: as §1

[7] = target: Gal(b1-3)[Neu5Ac(b2-6)]GlcNAc
In short: as §1

Gal(b1-4)Glc = target: Gal(b1-4)Glc
In short: as §1

Gal(b1-4)Glc6S = target: Gal(b1-4)Glc6S
In short: as §1

[8] = target: Gal(b1-4)GlcNAc(b1-6)[Gal(b1-3)]GalNAc
In short: as §1

Gal3S(b1-4)GlcNAc6S = target: Gal3S(b1-4)GlcNAc6S
In short: as §1

Gal3S6S(b1-4)GlcNAc = target: Gal3S6S(b1-4)GlcNAc
In short: as §1

Gal3S6S(b1-4)GlcNAc6S = target: Gal3S6S(b1-4)GlcNAc6S
In short: as §1

GalNAc(a1-3)Gal = target: GalNAc(a1-3)Gal
In short: as §1

Glc(b1-6)Glc = target: Glc(b1-6)Glc
In short: as §1

Man(a1-2)Man(a1-3)Man = target: Man(a1-2)Man(a1-3)Man
In short: as §1

[9] = target: Neu5Ac(a2-3)Gal(b1-3)[Fuc(a1-4)]GlcNAc(b1-3)Gal(b1-4)[Fuc(a1-3)]GlcNAc
In short: as §1

[10] = target: Neu5Ac(a2-3)Gal(b1-4)GlcNAc6S
In short: as §1

[11] = target: Neu5Ac(a2-3)Gal(b1-4)[Fuc(a1-3)]GlcNAc(b1-3)Gal(b1-4)[Fuc(a1-3)]GlcNAc(b1-3)Gal(b1-4)[Fuc(a1-3)]GlcNAc
In short: as §1

Neu5Ac(a2-6)Gal(b1-4)Glc = target: Neu5Ac(a2-6)Gal(b1-4)Glc
In short: as §1

[12] = target: Neu5Ac(a2-8)Neu5Ac(a2-8)Neu5Ac(a2-3)[GalNAc(b1-4)]Gal(b1-4)Glc
In short: as §1

[13] = target: Neu5Ac(b2-6)Gal(b1-4)GlcNAc
In short: as §1

[14] = target: Fuc(a1-2)Gal(b1-3)GalNAc(b1-3)Gal(b1-4)Glc
In short: as §1

[15] = target: Gal(b1-3)GalNAc(b1-3)Gal(b1-4)Glc
In short: as §1

[16] = target: Gal(b1-3)GalNAc(b1-4)Gal(b1-4)Glc
In short: as §1

Gal(b1-4)GlcNAc = target: Gal(b1-4)GlcNAc
In short: as §1

[17] = target: Gal(b1-4)GlcNAc(b1-3)Gal(b1-4)Glc
In short: as §1

[18] = target: Gal(b1-4)GlcNAc(b1-3)Gal(b1-4)GlcNAc(b1-3)Gal(b1-4)GlcNAc
In short: as §1

GalNAc(b1-4)GlcNAc = target: GalNAc(b1-4)GlcNAc
In short: as §1

[19] = target: GlcNAc(a1-3)Gal(b1-4)GlcNAc
In short: as §1

[20] = target: GlcNAc(a1-6)Gal(b1-4)GlcNAc
In short: as §1

GlcNAc(b1-3)Gal = target: GlcNAc(b1-3)Gal
In short: as §1

[21] = target: GlcNAc(b1-3)Gal(b1-3)GalNAc
In short: as §1

[22] = target: GlcNAc(b1-6)Gal(b1-4)GlcNAc
In short: as §1

[23] = target: Man(a1-2)Man(a1-2)Man(a1-3)Man
In short: as §1

[24] = target: Neu5Gc(a2-3)Gal(b1-4)GlcNAc
In short: as §1

B1: FBG3 (Homo sapiens), Q9H4M3 (protein)
chain: MAVGNINELPENILLELFTHVPARQLLLNCRLVCSLWRDLIDLVTLWKRKCLREGFITEDWDQPVADWKIFYFLRSLHRNLLHNPCAEEGFEFWSLDVNGGDEWKVEDLSRDQRKEFPNDQVKKYFVTSYYTCLKSQVVDLKAEGYWEELMDTTRPDIEVKDWFAARPDCGSKYQLCVQLLSSAHAPLGTFQPDPATIQQKSDAKWREVSHTFSNYPPGVRYIWFQHGGVDTHYWAGWYGPRVTNSSITIGPPLP
Q: With B1 as the binder, how does the “glycan array binding signal (z-score)” value (Fuc(a1-2)Gal) read?
A: The value was 0.149.

Q: What about the “glycan array binding signal (z-score)” value [1] of the same binder?
A: Its value is -0.582.

Q: What about the “glycan array binding signal (z-score)” value [2] of the same binder?
A: Its value is 0.121.

Q: What about the “glycan array binding signal (z-score)” value (Fuc(a1-2)GlcNAc) of the same binder?
A: The value was -0.096.

Q: What about the “glycan array binding signal (z-score)” value [3] of the same binder?
A: Its value is 0.034.

Q: And the “glycan array binding signal (z-score)” value [4]?
A: The value was 0.422.

Q: And the “glycan array binding signal (z-score)” value [5]?
A: Its value is 1.94.

Q: What about the “glycan array binding signal (z-score)” value (Gal(a1-4)Gal(b1-4)Gal) of the same binder?
A: Its value is -0.387.

Q: What about the “glycan array binding signal (z-score)” value (Gal(b1-3)Gal) of the same binder?
A: The value was -0.052.

Q: And the “glycan array binding signal (z-score)” value [6]?
A: Its value is -0.569.

Q: What about the “glycan array binding signal (z-score)” value [7] of the same binder?
A: Its value is -0.544.

Q: And the “glycan array binding signal (z-score)” value (Gal(b1-4)Glc)?
A: Its value is 0.009.

Q: What about the “glycan array binding signal (z-score)” value (Gal(b1-4)Glc6S) of the same binder?
A: The value was 0.065.

Q: What about the “glycan array binding signal (z-score)” value [8] of the same binder?
A: The value was -0.478.

Q: What about the “glycan array binding signal (z-score)” value (Gal3S(b1-4)GlcNAc6S) of the same binder?
A: Its value is 2.99.

Q: What about the “glycan array binding signal (z-score)” value (Gal3S6S(b1-4)GlcNAc) of the same binder?
A: The value was 1.73.

Q: And the “glycan array binding signal (z-score)” value (Gal3S6S(b1-4)GlcNAc6S)?
A: The value was 7.93.

Q: And the “glycan array binding signal (z-score)” value (GalNAc(a1-3)Gal)?
A: The value was -0.033.

Q: And the “glycan array binding signal (z-score)” value (Glc(b1-6)Glc)?
A: The value was 1.71.

Q: What about the “glycan array binding signal (z-score)” value (Man(a1-2)Man(a1-3)Man) of the same binder?
A: Its value is -0.171.

Q: What about the “glycan array binding signal (z-score)” value [9] of the same binder?
A: Its value is 0.235.

Q: And the “glycan array binding signal (z-score)” value [10]?
A: Its value is -0.064.

Q: What about the “glycan array binding signal (z-score)” value [11] of the same binder?
A: Its value is -0.514.

Q: And the “glycan array binding signal (z-score)” value (Neu5Ac(a2-6)Gal(b1-4)Glc)?
A: Its value is -0.34.

Q: What about the “glycan array binding signal (z-score)” value [12] of the same binder?
A: The value was 0.271.

Q: And the “glycan array binding signal (z-score)” value [13]?
A: The value was -0.75.

B2: TbCVNHOa (Tuber borchii), Q5MK11 (protein)
chain: GSHIGPYMSYADSSRNAVLTNGGRTLRAECRNADGNWVTSELDLDTCIGNPNGFLGWGMQNFSHSSEDIKLEEGGRKLTCRPKTVDGGFRERQGIDLNRIQNVNGRLVFQ
Q: With B2 as the binder, how does the “glycan array binding signal (z-score)” value (Fuc(a1-2)Gal) read?
A: The value was -0.262.

Q: What about the “glycan array binding signal (z-score)” value [14] of the same binder?
A: The value was 3.46.

Q: What about the “glycan array binding signal (z-score)” value [15] of the same binder?
A: The value was 5.6.

Q: And the “glycan array binding signal (z-score)” value [16]?
A: The value was -0.271.

Q: And the “glycan array binding signal (z-score)” value (Gal(b1-4)Glc)?
A: Its value is -0.264.

Q: What about the “glycan array binding signal (z-score)” value (Gal(b1-4)GlcNAc) of the same binder?
A: The value was -0.238.

Q: What about the “glycan array binding signal (z-score)” value [17] of the same binder?
A: Its value is 2.73.

Q: And the “glycan array binding signal (z-score)” value [18]?
A: Its value is -0.058.

Q: What about the “glycan array binding signal (z-score)” value (GalNAc(b1-4)GlcNAc) of the same binder?
A: The value was -0.239.

Q: And the “glycan array binding signal (z-score)” value [19]?
A: The value was -0.293.

Q: What about the “glycan array binding signal (z-score)” value [20] of the same binder?
A: Its value is -0.292.

Q: And the “glycan array binding signal (z-score)” value (GlcNAc(b1-3)Gal)?
A: The value was -0.283.

Q: And the “glycan array binding signal (z-score)” value [21]?
A: The value was -0.222.

Q: And the “glycan array binding signal (z-score)” value [22]?
A: The value was -0.247.

Q: What about the “glycan array binding signal (z-score)” value [23] of the same binder?
A: Its value is 3.86.

Q: What about the “glycan array binding signal (z-score)” value [24] of the same binder?
A: The value was -0.209.
